Rows were chosen to be rich in hits. Some 3.2% of all compounds tested hit in one or more screens of this group.
Sm TGR inh: blocks Schistosoma mansoni thioredoxin glutathione reductase; Q962Y6; purified TGR, DTNB reduction, TNB absorbance 405 nm; Potency, µM (doses to about 114 µM), without a hit: at the highest dose activity change, negative = inhibition, hits mostly inhibitors; hit rate 3% among 360,000; also: nearly all actives have a fitted effect of over 60% in size
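Kinetic colorimetric format: TGR-catalysed, NADPH-driven DTNB reduction monitored via TNB absorbance. Enzyme dispensed at 20 nM; compound exposure 15 min at room temperature before reaction start.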
RE007 growth inh: less growth of the S. pombe RE007 Vpr strain | S. pombe RE007 Vpr strain, BacTiter-Glo ATP luminescence, 24 h | Potency, µM (series often up to 92.2 µM), without a hit: at the highest dose activity change, negative = less growth, usual class: inhibitors | hit rate 0.21% among 360,000 | AID 651644; active = well fitted falling curve with a large enough effect; inconclusive = small, poorly fitted or top-dose-only effect; inactive = no such curve, though single readings can be large or run the other way; also: nearly all actives have a fitted effect of over 50% in size
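Fission yeast RE007 carrying one integrated HIV-1 vpr copy, seeded at OD 0.01 in PMG+AL medium with 23 nL pinned compound. Grown 24 h at 30 degrees; viability read by BacTiter-Glo luminescence after 5 min.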
TbPYK inhibitor: T. brucei pyruvate kinase inhibition. Potency, µM (top dose mostly 76.8 µM), for inactives: at the top dose activity, negative = inhibition, usual class: inhibitors. AID 624173. hit rate 0.12% among 410,000. TbPYK enzyme, Kinase-Glo Plus ATP luminescence, 45 min. Q57TT1; also: nearly all actives have a fitted effect of over 50% in size
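Screened from lowest to highest concentration, compounds were pinned into TbPYK/substrate mixtures, and ADP (130 uM final) was added. Plates sat at room temperature for 45 min prior to Kinase-Glo Plus detection by luminescence.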
LmPK inh: LmPK (Leishmania mexicana) enzyme inhibition; Q27686; purified LmPK, Kinase-Glo ATP luminescence, 1 h; Potency, µM (titrated, usually from 57.5 µM), without a hit: at the highest dose activity change, negative = inhibition, hits mostly inhibitors; hit rate 0.37% among 290,000; AID 1721
Target sequence (Q27686 whole entry, looked up): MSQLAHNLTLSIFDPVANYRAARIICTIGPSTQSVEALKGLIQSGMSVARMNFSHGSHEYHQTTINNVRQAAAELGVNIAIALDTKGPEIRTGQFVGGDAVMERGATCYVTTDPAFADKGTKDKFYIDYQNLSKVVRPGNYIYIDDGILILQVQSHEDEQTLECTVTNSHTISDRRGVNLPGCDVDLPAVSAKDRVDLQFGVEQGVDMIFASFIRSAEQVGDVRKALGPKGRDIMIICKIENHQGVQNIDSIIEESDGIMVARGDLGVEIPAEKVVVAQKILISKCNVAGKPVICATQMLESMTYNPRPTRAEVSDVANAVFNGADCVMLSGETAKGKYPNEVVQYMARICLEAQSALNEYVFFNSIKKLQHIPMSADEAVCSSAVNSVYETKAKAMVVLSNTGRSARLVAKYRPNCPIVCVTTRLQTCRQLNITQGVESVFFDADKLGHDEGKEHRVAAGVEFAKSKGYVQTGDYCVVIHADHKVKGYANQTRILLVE
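0.1 nM LmPK, 0.5 mM PEP, 0.1 mM ADP; 50 mM imidazole pH 7.2, 7 mM MgCl2, 50 mM KCl; 1 h RT. Kinase-Glo luminescence readout, normalized to no-enzyme (full inhibition) and uninhibited wells.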
AMA1 RON2 block: AMA1-RON2 (P. falciparum) interaction inhibition; AlphaScreen AMA1-biotinylated RON2 peptide binding; Potency, µM (top dose mostly 58.2 µM), for the others: at the highest dose activity change, negative = inhibition, hits mostly inhibitors; hit rate 0.2% among 360,000;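 also: 0% = vehicle wells and -100% = peptide control; nearly all actives have a fitted effect of over 45% in size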
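AMA1 (3D7) with his tag at 25 nM final met compounds first, then biotinylated RON2 peptide at 25 nM; detection used donor plus acceptor beads, 10 µg/mL apiece, read by AlphaScreen after 30 min at room temperature.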
Numbers without * were called inactive; [ ] = dose if it differs, or a comment. Unless noted, calls follow the shape of the dose curve; as a rule, active = well fitted curve in the direction sought with a large enough effect; inconclusive = small, poorly fitted or top-dose-only effect, or another doubt; inactive = no such curve, though single readings can be large; an effect the other way counts as inactive or inconclusive. Unless noted, % is scaled to controls: 0 for no effect and ±100 for the full control effect; potency is read from the fitted curve at half-maximal effect.

What do the screens show for `O=C(O)C1C2C=CC(C2)C1C(=O)Nc1cccc(F)c1` (centres undefined)?
Sm TGR inh: -1%; RE007 growth inh: -17%; TbPYK inhibitor: -11%; LmPK inh: -1%; AMA1 RON2 block: -8%

How did Cc1ccccc1OCCN1C(=O)C(=O)c2cccc(C)c21 do in these assays?
Sm TGR inh: -5%; RE007 growth inh: -2%; TbPYK inhibitor: 4%; LmPK inh: 2%; AMA1 RON2 block: -10%

Results for COc1cccc(OC)c1OCc1cc(C2C3CCCC=C3C(C#N)=C(N)C2(C#N)C#N)c(C)cc1C (centres undefined) ?
Sm TGR inh: 40µM*; RE007 growth inh: 8%; TbPYK inhibitor: -15%; LmPK inh: 3%; AMA1 RON2 block: 32%

What do the screens show for `CCCCNC(=O)O[C@H]1C[C@@H]2CCN3C(=O)CCC[C@H]([C@H]1Cc1ccccc1)[C@H]23`?
Sm TGR inh: -29%; RE007 growth inh: 25%; TbPYK inhibitor: 2%; LmPK inh: 3%; AMA1 RON2 block: -1%

Results for COc1ccc(N2CCCC2)c(NC(=O)COc2ccccc2)c1 ?
Sm TGR inh: -32%; RE007 growth inh: -24%; TbPYK inhibitor: 0%; LmPK inh: -2%; AMA1 RON2 block: -20%

How did Nc1ccc(C(=O)C(=O)c2ccc(N)cc2)cc1 do in these assays?
Sm TGR inh: -3%; RE007 growth inh: -11%; TbPYK inhibitor: 4%; LmPK inh: -1%; AMA1 RON2 block: 13%

What do the screens show for `CCn1c(C(=O)N2CCC(C(=O)NCCc3ccc(OC)cc3OC)CC2)cc2sccc21`?
Sm TGR inh: -8%; TbPYK inhibitor: -2%

What do the screens show for `O=C(N/N=C/c1ccccc1)c1ccco1`?
Sm TGR inh: 4%; RE007 growth inh: -17%; TbPYK inhibitor: -1%; LmPK inh: inconclusive; AMA1 RON2 block: 29%

How did CCOC(=O)c1c(N)sc(=S)c2c1CCC2 do in these assays?
Sm TGR inh: 16µM*; RE007 growth inh: -5%; TbPYK inhibitor: -16%; LmPK inh: 2%; AMA1 RON2 block: -26%

How did O=[N+]([O-])c1ccc(C=NN2CCCCCC2)cc1 do in these assays?
RE007 growth inh: -28%; TbPYK inhibitor: 3%; AMA1 RON2 block: 25µM*

What do the screens show for `CCOc1ccccc1C(=O)Nc1ccc(C(=O)c2ccccc2)cc1`?
Sm TGR inh: 4.5µM*; RE007 growth inh: -2%; TbPYK inhibitor: -1%; LmPK inh: 3%; AMA1 RON2 block: 9%

How did CCCCn1c(=O)nc2n(-c3ccc(Br)cc3)c3ccccc3cc-2c1=O do in these assays?
Sm TGR inh: -4%; TbPYK inhibitor: 2%

How did Cc1ccc(-n2nc3c(=O)n(CC(=O)NCC(C)c4ccccc4)nc(C)c3c2C)cc1 (centres undefined) do in these assays?
Sm TGR inh: -14%; TbPYK inhibitor: -9%

Results for COC(=O)c1ccc(C(=O)OC)c(NC(=O)c2cnn3c(C(F)F)cc(-c4ccccc4)nc23)c1 ?
Sm TGR inh: 16%; TbPYK inhibitor: 0%

How did O=C(CSc1ccc(-c2ccco2)nn1)Nc1ccccc1F do in these assays?
Sm TGR inh: 14µM*; RE007 growth inh: -4%; TbPYK inhibitor: -34%; LmPK inh: -4%; AMA1 RON2 block: -16%

How did CCC1CN(C(=O)N2CCC(C(=O)NCc3ccc(N(C)C)cc3)CC2)c2ccccc2O1 (centres undefined) do in these assays?
Sm TGR inh: 10%; TbPYK inhibitor: -4%

What do the screens show for `C#CCOCCOCCOCCNc1nc(N2CCN(C(=O)[C@H]([C@@H](C)CC)n3cc([C@@H](N)CO)nn3)CC2)nc(N2CCN(C(=O)[C@H]([C@@H](C)CC)n3cc([C@@H](N)CC(C)C)nn3)CC2)n1`?
Sm TGR inh: 35µM*; RE007 growth inh: -5%; TbPYK inhibitor: 1%; LmPK inh: 0%; AMA1 RON2 block: 19%

What do the screens show for `Cc1cc(C(=O)COC(=O)c2ccc3c(c2)OCO3)c(C)n1CC1CCCO1` (centres undefined)?
Sm TGR inh: -4%; RE007 growth inh: 32%; TbPYK inhibitor: -1%; LmPK inh: -28%; AMA1 RON2 block: 2%

What do the screens show for `Cc1ccc(-c2ccccc2NC(=O)C2C3C=CC(C3)C2C(=O)O)o1` (centres undefined)?
Sm TGR inh: 35µM*; RE007 growth inh: inconclusive; TbPYK inhibitor: -2%; LmPK inh: -3%; AMA1 RON2 block: -9%

How did COc1cc(OC)c(NC(=O)N2CCc3c(sc4c3CCCC4)C2c2ccccc2)cc1Cl (centres undefined) do in these assays?
Sm TGR inh: -3%; TbPYK inhibitor: 4%

Results for CC(C)[C@@]1(NC(=O)[C@@H]2C=C3c4cccc5[nH]cc(c45)C[C@H]3N(C)C2)O[C@@]2(O)[C@@H]3CCCN3C(=O)[C@H](Cc3ccccc3)N2C1=O ?
Sm TGR inh: 8.9µM*; LmPK inh: -5%

Results for CC(CN(C)C)C(C)(O)Cc1ccc(Cl)cc1 (centres undefined) ?
TbPYK inhibitor: -7%

How did CC(C)Cc1cc(-c2ccco2)c(C#N)c(N)n1 do in these assays?
Sm TGR inh: 35µM*; RE007 growth inh: 8%; TbPYK inhibitor: -10%; LmPK inh: -2%; AMA1 RON2 block: 8%

Results for COc1ccc(C2C3=C(CCCC3=O)N(CC(=O)O)C3=C2C(=O)CCC3)cc1Cl ?
Sm TGR inh: 50µM*; RE007 growth inh: -13%; TbPYK inhibitor: -12%; LmPK inh: 0%; AMA1 RON2 block: -1%

What do the screens show for `O=S1(=O)c2ccccc2N=NN1Cc1ccc(Cl)cc1`?
Sm TGR inh: 2.5µM*; RE007 growth inh: 9%; TbPYK inhibitor: 0%; LmPK inh: 0%; AMA1 RON2 block: 7%

How did CN1c2ccsc2/C(=N/NC(=O)c2c(F)cccc2F)CS1(=O)=O do in these assays?
Sm TGR inh: 2%; RE007 growth inh: 4%; TbPYK inhibitor: -7%; LmPK inh: 6%; AMA1 RON2 block: 100%

What do the screens show for `CCOc1ccccc1NC(=O)c1c(NCc2sccc2C)sc2c1CCC(C)C2` (centres undefined)?
Sm TGR inh: -2%; TbPYK inhibitor: -13%

What do the screens show for `O=C(O)/C=C/C(=O)Nc1ccc(N2CCOCC2)nc1N1CCOCC1`?
Sm TGR inh: 2.2µM*; RE007 growth inh: 4%; TbPYK inhibitor: inconclusive; LmPK inh: -6%; AMA1 RON2 block: -4%

How did Fc1ccc(Nc2c(-c3c[nH]c4ccccc34)nc3ccccn23)cc1 do in these assays?
Sm TGR inh: -6%; TbPYK inhibitor: 0%

What do the screens show for `CCOc1ccc2c(c1)c(C(C)=O)c(C)n2Cc1ccco1`?
Sm TGR inh: 10µM*; RE007 growth inh: -1%; TbPYK inhibitor: 1%; LmPK inh: -3%; AMA1 RON2 block: -3%

How did N#C/C(N=Nc1ccccc1O)=N\Nc1ccccc1O do in these assays?
Sm TGR inh: -28%; RE007 growth inh: 11µM*; TbPYK inhibitor: inconclusive; AMA1 RON2 block: -15%

How did Cc1cc(NS(=O)(=O)c2ccc(NC(=S)NC(=O)c3ccccc3)cc2)no1 do in these assays?
Sm TGR inh: 50µM*; RE007 growth inh: -12%; TbPYK inhibitor: -3%; LmPK inh: 0%; AMA1 RON2 block: 15%
